# Data as given in PubChem BioAssay AID686979 (National Center for Advancing Translational Sciences (NCATS), 2013).
# About 50,000 (12%) of roughly 420,000 compounds were called active. Inconclusive results (about 26%) are left out. Calls follow the shape of the dose curve; as a rule, active = well fitted inhibition curve with a large enough effect; inconclusive = small, poorly fitted or top-dose-only effect; inactive = flat fitted curve, though single readings scatter. What follows is part of a selection rich in actives, with near analogues and random picks from the rest. A call without a number means that no potency is given here.
# Assay: qHTS for Inhibitors of human tyrosyl-DNA phosphodiesterase 1 (TDP1): qHTS in cells in presence of CPT; also: nearly all actives have a fitted effect of over 55% in size
# Details: chicken DT40 Tdp1-/-;hTDP1 cells + 20 nM CPT, ATP luminescence, 48 h; series mostly up to 46.2 µM
# Procedure, shortened: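 Chicken DT40 Tdp1-/- cells stably complemented with human TDP1 were seeded at 400 cells/well in medium containing 20 nM camptothecin, exposed to pin-transferred compounds, and grown at 37 °C for at least 48 hr. Viability was read as ATP luminescence.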
# Potency is read from the fitted curve at half-maximal effect.
row,Structure (SMILES),Potency
1,O=C(c1ccco1)N1CCN(c2cccc(Cl)c2)CC1,inactive
2,CNS(=O)(=O)c1ccc2c(c1)[nH]c(=S)n2C,inactive
3,COC(=O)C1=C[C@@H](C(=O)OC)[C@@H]2C3=C(C(=O)[C@]2(C)NC(=O)c2ccccc2)[C@H](C)n2c(=O)n(C)c(=O)n2[C@@H]3C1,inactive
4,CC1CCCCN1CC(=O)N1CCCc2c1c(=O)oc1ccc(OCc3ccccc3)cc21 (stereo unspecified),16.4 µM (active)
5,COc1ccc(C(=O)N/N=C2\CCS(=O)(=O)c3ccc(F)cc32)cc1OC,18.4 µM (active)
6,CC(C)N(C)C(=O)CCc1nnc(CCc2c[nH]c3ccccc23)o1,inactive
7,Cn1c(C(=O)NCCc2ccsc2)cc2c(=O)n(C)c3ccccc3c21,18.4 µM (active)
8,CC(Nc1nc(C(F)(F)F)nc2ccccc12)c1cccs1 (stereo unspecified),16.4 µM (active)
9,Cc1ccc(C(=O)N2CCN(C(=O)N3CCOCC3)CC2)cc1,inactive
10,Cc1cc(Nc2ccc(C(=O)N3CCCCC3)cc2)c2cccc(C)c2n1,inactive
11,CC(O)c1nc2c(c(=O)n(C)c(=O)n2C)n1C (stereo unspecified),inactive
12,COc1ccccc1N1CCN(S(=O)(=O)c2ccc3c(c2)NC(=O)CS3)CC1,inactive
13,CCN([C@H](CO)C(C)C)S(=O)(=O)c1ccccc1Br,inactive
14,O=C(Nc1cccc(Cl)c1)c1cc(S(=O)(=O)N2CCCCC2)c[nH]1,inactive
15,Cc1ccc(S(=O)(=O)N2CCC3(CC2)OCCO3)c(C)c1,inactive
16,COc1ccc(CCNC(=O)COC(=O)C2CCCCC2)cc1,inactive
17,CC(C)(C)NC(=O)NCc1ccco1,inactive
18,CCOC(=O)c1ccc(-c2ccc(/C=C(\C#N)C(=O)Nc3ccc(C)cc3)o2)cc1,9.2 µM (active)
19,CCOc1ccc(OCc2ccc(C(=O)N(C)c3ccccc3)o2)cc1,inactive
20,O=C(COC(=O)c1ncc(Cl)c(Cl)c1Cl)NC1CCS(=O)(=O)C1 (stereo unspecified),inactive
21,CN(C)CCSc1nc(N)c2c3c(sc2n1)COC(C)(C)C3,inactive
22,CC(=O)Nc1cccc([N+](=O)[O-])c1,inactive
23,CCN(C(=O)COc1ccc(C(=O)c2ccccc2)cc1)c1ccccc1,18.4 µM (active)
24,Cc1ccc2nc(Nc3ncc4c(n3)CC(C)(C)CC4=O)nc(C)c2c1,inactive
25,O=C(CCc1ccccc1)NNc1ccc(F)cc1,inactive
26,N#CCSc1nc(-c2ccccc2)nc2ccc(F)cc12,inactive

row,Structure (SMILES),Potency
1,COc1ccc(/C=C(\C#N)c2c[nH]c3ccccc23)cc1,1.16 µM (active)
2,Nc1nonc1-n1nnc(C(=O)N/N=C\c2ccncc2)c1CN1CCCCC1,inactive
3,O=C1O/C(=C\c2ccc(O)cc2)C(O)=C1c1ccc(O)cc1,inactive
4,COc1ccc(OC)c(-c2csc(-c3c(N)c(C(=O)c4ccccc4)n4ccccc34)n2)c1,inactive
5,CCC1CCC2(CC1)NC(=O)N(CC(=O)Nc1ccc(OC)cc1)C2=O (stereo unspecified),inactive
6,CC1(C(=O)NCc2ccc3c(c2)OCO3)CCN1C(=O)Cc1cccs1 (stereo unspecified),inactive
7,CCc1ccc(-n2nnc(-c3nc(-c4ccccc4)no3)c2C)cc1,inactive
8,O=C(Nc1ccn(Cc2ccc(F)cc2)n1)c1ccncc1,18.4 µM (active)
9,Cc1ccc(/C=N/NC(=O)COc2ccccc2-c2ccccc2)cc1,0.164 µM (active)
10,COc1ccc2oc(N)nc2c1,inactive
11,CC(=O)Nc1ccc(S(=O)(=O)N2CCCC2C(=O)O)cc1 (stereo unspecified),inactive
12,CCOc1ccc(NC(=O)Cn2cc(C(=O)c3ccc(C)cc3)c(=O)c3cc4c(cc32)OCCO4)cc1,inactive
13,COc1ccc(CNc2nccs2)cc1,inactive
14,CC[C@]12c3[nH]c4ccc(Cl)cc4c3CCN1C(=O)[C@@H](CC(=O)NCCCOC)C[C@@H]2C(=O)N1CCN(C(=O)c2ccco2)CC1,inactive
15,Brc1ccc(OCCn2ccnc2)cc1,inactive
16,COc1cc(NC(=S)NCc2ccco2)c(OC)cc1Cl,inactive
17,CC(=O)NCC(=O)N1CCCC(C(=O)c2ccc3c4c(cccc24)CC3)C1 (stereo unspecified),inactive
18,O=C(COc1ccc(Cl)cc1)NC(=S)Nc1ccccc1N1CCOCC1,inactive
19,CCOC(=O)c1c(C)[nH]c2c1-c1ccccc1C(=O)C2=O,0.517 µM (active)
20,Cc1ccccc1NC(=O)Cn1c(=O)n(CC2CCCO2)c(=O)c2ccccc21 (stereo unspecified),inactive
21,COc1ccc(-n2c(SC)nc(O)cc2=O)cc1,inactive
22,Cc1ccsc1C(=O)OCC(=O)Nc1cccc(F)c1,inactive
23,Cc1ccc(NC(=O)c2ccc(CSc3ncnc4nc[nH]c34)cc2)c(C)c1,23.1 µM (active)
24,N#Cc1cccc(NC(=O)CCC2CCCC2)c1,inactive
25,Cc1cc(C)c2oc(C(=O)Nc3ccc(S(=O)(=O)N4CCCCCC4)cc3)cc(=O)c2c1,inactive
26,O=S(=O)(Cc1nnnn1-c1ccccc1)c1ccccc1,inactive

row,Structure (SMILES),Potency
1,COc1cc(CO)ccc1OCC(=O)Nc1cccc2ccccc12,inactive
2,COc1cc(NC(=O)c2ccc(-c3csc(C)n3)cc2)c(OC)cc1Cl,inactive
3,O=C(CN1CCOCC1)Nc1cc(Cl)ccc1Cl,inactive
4,Cc1ccc(NC(=S)N(Cc2ccco2)C(C)c2cccs2)cc1 (stereo unspecified),inactive
5,COc1ccccc1C(=O)NCC(=O)OCC(=O)NNC(=O)c1ccc(Br)cc1,inactive
6,COc1ccc(NC(=O)c2cnc(NS(=O)(=O)c3ccccc3)nc2)cc1,inactive
7,O=C(Nc1ccc(NC(=O)c2ccco2)c(Cl)c1)c1cccc([N+](=O)[O-])c1,inactive
8,Cc1cc(NC(=O)C(C)N2C(=O)c3ccccc3S2(=O)=O)no1 (stereo unspecified),inactive
9,Cc1onc(C(=O)NN)c1-c1csc(COc2ccccc2)n1,inactive
10,C#CCOCCOCCOCCNc1nc(N2CCN(C(=O)[C@H](CCCN=C(N)N)n3cc(C(N)[C@@H](C)CC)nn3)CC2)nc(N2CCN(C(=O)[C@H](CO)n3cc([C@@H](N)C(C)C)nn3)CC2)n1 (stereo partly specified),inactive
11,CCCc1c(C(=O)Nc2ccc(F)cc2)cnn1-c1ccccc1,14.6 µM (active)
12,CCN(CC)CCNC(=O)c1ccc(NC(=O)c2cc(-c3ccncc3)nc3ccccc23)cc1,14.6 µM (active)
13,CC(=O)NCC(=O)NC1CCCc2c1cnn2-c1ccccc1F (stereo unspecified),inactive
14,CNc1cc(-c2c(OC)cccc2OC)ncn1,inactive
15,O=C(Nc1ccccc1Cl)Nc1cccc2cccnc12,inactive
16,CNC(=S)NNC(=O)c1ccc(N(C)C)cc1,inactive
17,COC(=O)c1ccc(/C=N/NC(=O)C(=O)N2CCCCCC2)cc1,inactive
18,COc1cc(OC)cc(C(=O)NCCSCc2ccc(Cl)cc2)c1,inactive
19,Cc1cc(C(=O)NCCCc2ccccc2)no1,inactive
20,O=C(NCCCc1ccccc1)c1cc(COc2c(F)cccc2F)on1,inactive
21,COCCN1CCn2c(nc3cc(NS(C)(=O)=O)ccc32)C1,inactive
22,COc1cc(/C=C2/C(=O)NN(c3cccc(Cl)c3)C2=O)cc(Br)c1O,inactive
23,CCn1cc2nc(SCc3cccc(F)c3)n(CCc3ccccc3)c(=O)c2n1,16.4 µM (active)
24,COC(=O)C1=C(c2ccccc2)c2ccccc2S(=O)(=O)N1CC(=O)Nc1ccccc1C(F)(F)F,inactive
25,COc1cc(NC(=O)C2CCN(c3cnccn3)CC2)cc(OC)c1,inactive
26,O=C(CSc1ncnc2sccc12)NC1CCS(=O)(=O)C1 (stereo unspecified),inactive

row,Structure (SMILES),Potency
1,CN1CCN2c3ccccc3Cc3ccccc3[C@@H]2C1,13.3 µM (active)
2,COc1cc(CCC(=O)Nc2ccncc2Cl)cc(OC)c1OC,inactive
3,CN1CCn2cnc(C(=O)NCC(=O)OC(C)(C)C)c2C1=O,inactive
4,COc1ccc2[nH]c3c(c2c1)CCN1C(=O)C(CC(=O)NCc2cccc(C(F)(F)F)c2)C[C@H](C(=O)N2CCOCC2)[C@@]31C (stereo partly specified),inactive
5,CCN(CC)S(=O)(=O)c1ccc(N(C)Cc2cccc(OC)c2OC)nc1,23.1 µM (active)
6,COc1ccc(C)cc1NC(=O)CSc1cccc[n+]1[O-],inactive
7,CCC(c1nc2ccccc2[nH]1)n1c(=O)c(-c2cccs2)nc2ccccc21 (stereo unspecified),18.4 µM (active)
8,O=c1cc(CO)oc(CN2CCC(Cc3ccccc3)CC2)c1O,inactive
9,Cc1csc(NC(=O)NC2(C(F)(F)F)Oc3ccccc3O2)n1,20.6 µM (active)
10,Cc1cccc(-c2noc(CCC(=O)NC3CCCC3)n2)c1,inactive
11,Cc1ccc(C(=O)Nc2ccc(OCc3cc(=O)n4c(C)csc4n3)cc2)cc1,inactive
12,COCCNC(=O)CCCN1C(=O)c2ccccc2Sc2ncccc21,inactive
13,COc1ccc(CC(=O)NCc2nnc(SCC(=O)Nc3nccs3)n2C)cc1,inactive
14,CCS(=O)(=O)Nc1cc(C(=O)OC)ccc1C(=O)OC,inactive
15,Cc1nnc(SC(C)C(=O)c2c[nH]c3ccccc23)n1C1CC1 (stereo unspecified),inactive
16,CCN(CC(=O)Nc1cc(Cl)ccc1C)C(=O)CN1C(=O)NC2(CCCC2)C1=O,inactive
17,CCc1nnc(NC(=O)c2ccco2)s1,inactive
18,COc1ccc(CN(C)C(=O)Cc2ccsc2)c(OC)c1OC,inactive
19,CN(C(=O)CN1CCN(c2cc(-c3ccc(OCc4ccccc4)cc3)ncn2)CC1)c1ccccc1,18.4 µM (active)
20,CCCCN(C(=O)c1ccc(C)o1)c1c(N)n(CCCC)c(=O)[nH]c1=O,inactive
21,Cc1ccc(-c2c3c(=O)n(C)c(=O)n(C)c3cn2-c2ccccc2O)cc1,inactive
22,O=C(O)C1=C/C(=C/C=[N+]2c3cc(O)c(O[C@H]4OC(CO)[C@@H](O)[C@@H](O)[C@@H]4O)cc3C[C@@H]2C(=O)[O-])C[C@H](C(=O)O)N1 (stereo partly specified),inactive
23,CC1CC(C)CN(C/C=C/c2ccccc2[N+](=O)[O-])C1 (stereo unspecified),inactive
